# Assay results as given in PubChem BioAssay (NCI).
# This is part of a sample that, as a whole, favours compounds with a hit. Of some 83,000 tested, about 20% had one in any assay.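 Cell lines were cultured in 96-well plates, exposed to a single compound concentration, and assessed for percent growth 48 hours later.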 Unmarked numbers belong to inactive results. Calls of active or inactive are those of the source. Rule for the calls: active = growth percent below 10; inactive = the rest.
# Key:
# Assay in all cases: NCI-60 one-dose screen, 48 h (100 = growth as untreated, 0 = no growth, -100 = all killed)
# Conditions in all cases: 10 µM unless noted
# NCI-H226 lung = system: NCI-H226 lung
# NCI-H322M lung = system: NCI-H322M lung
# HOP-62 NSCLC = system: HOP-62 NSCLC
# NCI-H460 lung = system: NCI-H460 lung
# HOP-92 NSCLC = system: HOP-92 NSCLC
# NCI-H522 lung = system: NCI-H522 lung
# A549/ATCC NSCLC = system: A549/ATCC NSCLC
# 786-0 renal = system: 786-0 renal
# COLO 205 colon = system: COLO 205 colon
# DU-145 prostate = system: DU-145 prostate
# K-562 leukemia = system: K-562 leukemia
# MALME-3M melanoma = system: MALME-3M melanoma
# MDA-MB-231 breast = system: MDA-MB-231 breast
# RXF 393 renal = system: RXF 393 renal
# SF-268 CNS = system: SF-268 CNS
# SF-295 CNS = system: SF-295 CNS
# SF-539 CNS = system: SF-539 CNS
# UACC-257 melanoma = system: UACC-257 melanoma
# M14 melanoma = system: M14 melanoma
Compound,growth (NCI-H226 lung),growth (NCI-H322M lung),growth (HOP-62 NSCLC),growth (NCI-H460 lung),growth (HOP-92 NSCLC),growth (NCI-H522 lung),growth (A549/ATCC NSCLC),growth (786-0 renal),growth (COLO 205 colon),growth (DU-145 prostate),growth (K-562 leukemia),growth (MALME-3M melanoma),growth (MDA-MB-231 breast),growth (RXF 393 renal),growth (SF-268 CNS),growth (SF-295 CNS),growth (SF-539 CNS),growth (UACC-257 melanoma),growth (M14 melanoma)
O=C1c2cc3c(cc2-c2c1c1ccc(F)cc1c(=O)n2CCCNCCO)OCO3,-60.1% (active),-33.3% (active),-48.9% (active),-36.8% (active),2.28% (active),-53.9% (active),-74.4% (active),-84.8% (active),-66.5% (active),-68.5% (active),-55.7% (active),-72.2% (active),-70% (active),-92.4% (active),-54.6% (active),-14.3% (active),-86.4% (active),-28% (active),-39.7% (active)
O=S(=O)(Nc1ccc(I)cc1F)c1ccc(-c2cnc(C3CC3)o2)cc1,80.2%,86.2%,52.4%,38.4%,62.1%,31.2%,50.6%,69.1%,68.4%,78.2%,13.2%,50.9%,61%,73%,63.3%,28.6%,44.1%,63.1%,37.4%
CCNC(=O)Oc1ccc(/C(=C(\C)c2ccc(Cl)cc2)c2ccc(OCCN3CCCCC3)cc2)cc1,78.2%,75.2%,58.7%,22.3%,68.8%,80%,46.1%,41.9%,-60.9% (active),72.8%,–,-8.7% (active),51.8%,49.1%,55%,42.7%,47.8%,-33.9% (active),-46.5% (active)
O=C1/C(=C/c2cn(-c3ccccc3)nc2-c2ccccc2)SC(=S)N1CCc1ccccc1,99.4%,113%,94%,102%,122%,93.5%,111%,106%,116%,110%,108%,104%,106%,111%,95.5%,103%,106%,113%,102%
CC(=O)c1cc2c(N)c(C(=O)Nc3ccccc3)sc2nc1C,92%,50.8%,75.1%,15.9%,57.6%,66.5%,28.4%,77.2%,4.95% (active),75.5%,–,89.2%,85.1%,85.1%,93.1%,64.2%,72.5%,68.4%,43.5%
CCc1nnc(CNc2ccc(Cl)cc2)o1,93.2%,92%,111%,100%,102%,89.9%,94.4%,97.4%,106%,108%,86.3%,95.6%,94.4%,113%,96.4%,102%,97%,103%,95.1%
C=CC(COC(c1ccccc1)(c1ccccc1)c1ccccc1)N(CC)CC (stereo unspecified),56.2%,87%,61.8%,58.1%,75.7%,54.9%,63.1%,77.6%,0.413% (active),69.9%,14.4%,61.9%,37%,-5.47% (active),81.9%,64.1%,62.6%,6.09% (active),9.54% (active)
N#Cc1c(-c2ccc(Cl)cc2)nc(NN=Cc2ccco2)nc1N1CCOCC1,70.8%,69.4%,66.4%,68.2%,40.6%,62.3%,78.9%,74%,75.2%,85.4%,104%,42.4%,74.5%,52.2%,74.5%,73.8%,75.3%,87.9%,71.4%
CC1=NN(c2nc(-c3ccc(Cl)cc3)c(C#N)c(N3CCOCC3)n2)C(=O)C1,89.8%,101%,87%,99.1%,6.28% (active),78.9%,101%,49.1%,104%,102%,101%,42%,91.9%,43.4%,91.1%,103%,97.9%,99.9%,90%
CC1(C)CC[C@]2(C(=O)Nc3ccccn3)CC[C@]3(C)C(=CC[C@@H]4[C@@]5(C)C/C(=C/c6cccnc6)C(=O)C(C)(C)[C@@H]5CC[C@]43C)[C@H]2C1,47.8%,79.1%,54.7%,10.6%,57.7%,30.5%,27.3%,43.2%,4.76% (active),53.2%,18.7%,48.3%,73.2%,33.3%,53.5%,38.1%,51.6%,26.2%,35.6%
Cc1ccc(C2Oc3ccccc3C3CC(c4cccs4)=NN32)cc1 (stereo unspecified),84.7%,–,105%,101%,81.7%,88.7%,103%,99.8%,104%,97%,101%,95.1%,91.3%,101%,91.4%,99%,90.1%,98.6%,99.3%
O=C(/C=C/c1ccccc1)c1ccc(O)c(CN2CCN(c3cc4c(cc3F)c(=O)c(C(=O)O)cn4C3CC3)CC2)c1,40.4%,22.7%,25.1%,34.7%,-5.65% (active),1.49% (active),17.6%,23.9%,89.8%,31.3%,16.7%,18.9%,33.3%,17.4%,28.1%,4.62% (active),10.3%,31.7%,27.9%
CNC(=O)c1cc(Oc2ccc(NC(=O)Nc3ccc(Cl)c(SC)c3)c(F)c2)ccn1,40.4%,–,62.1%,58.2%,48.8%,17.5%,39.9%,88.5%,24.4%,72.1%,18.1%,27.5%,50.1%,85.9%,50.6%,34%,47.3%,28.1%,29.7%
Oc1cccc(-c2nc(N3CCOCC3)c3c4c(sc3n2)CCCC4)c1,61.1%,56%,62%,44.1%,11.2%,42.2%,51.7%,96.7%,103%,37.8%,69.1%,49%,43.2%,16.3%,36.8%,75.6%,50.6%,69.7%,60.7%
CN(C)S(=O)(=O)c1cccc(-c2nc3sc4c(c3c(=O)[nH]2)CCCC4)c1,54%,27.2%,42.7%,7.27% (active),11.4%,54.7%,25.8%,-37.1% (active),64.6%,54.5%,37.9%,17.2%,34.8%,10.7%,64.9%,24.7%,23%,75%,48%
